Assay results from PubChem BioAssay (EPA / NIEHS).
Records with an inconclusive call do not appear. More than one record can exist for a structure, and the calls need not agree. Active and inactive are the calls of the source. The calls were made as follows, unless noted: active = hit-call score of the fitted dose curve at least 0.9, where 1 is the maximum; inconclusive = response in the unintended direction; inactive = score below 0.9.

Target: human Peroxisome Proliferator-activated Receptor delta (PPARd), PPARD (gene 5467) (UniProt Q03181)
Sequence (Q03181 whole entry, looked up): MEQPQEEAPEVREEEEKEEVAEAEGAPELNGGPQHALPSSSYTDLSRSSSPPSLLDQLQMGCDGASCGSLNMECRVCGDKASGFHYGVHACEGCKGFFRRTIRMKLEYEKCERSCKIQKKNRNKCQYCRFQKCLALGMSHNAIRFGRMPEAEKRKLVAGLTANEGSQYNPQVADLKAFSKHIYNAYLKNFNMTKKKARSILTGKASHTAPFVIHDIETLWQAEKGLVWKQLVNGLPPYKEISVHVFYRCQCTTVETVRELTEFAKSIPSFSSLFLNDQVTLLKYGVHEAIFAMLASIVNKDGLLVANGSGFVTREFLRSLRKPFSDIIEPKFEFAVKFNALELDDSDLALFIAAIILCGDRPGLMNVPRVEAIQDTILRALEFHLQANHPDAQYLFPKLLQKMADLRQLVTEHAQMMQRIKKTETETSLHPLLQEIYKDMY
Assay: ATG_PPARd_TRANS: Attagene TRANS-FACTORIAL HepG2 Assay for human Peroxisome Proliferator-activated Receptor delta (PPARd) (AID 2283002)
Details: not given
Method in brief: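 Cell-based TRANS reporter: HepG2, transient MRTU transfection, 24 h exposure. Readout = reporter mRNA (RT-PCR/CE, 6-FAM). Gain-of-signal fit vs DMSO control.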

Compound	outcome
CCCCCCC(=O)c1ccccc1	inactive
CCC(C)S (stereo unspecified)	inactive
Cc1cc(C)nc(NS(=O)(=O)c2ccc(N)cc2)n1	inactive
C[Si](C)(C)O[Si](C)(C)C	inactive
CCOC(=O)COC(=O)c1cc(Oc2ccc(C(F)(F)F)cc2Cl)ccc1[N+](=O)[O-]	inactive
CC(C)c1ccccc1O	inactive
O=C1OC(=O)c2c(Br)c(Br)c(Br)c(Br)c21	inactive
Cc1occc(=O)c1OC(=O)C(C)C	inactive
NCc1ccco1	inactive
O=c1c(O)c(-c2ccc(O)cc2)oc2cc(O)cc(O)c12	inactive
Nc1ccc(NCCO)c([N+](=O)[O-])c1	inactive
CCCSc1ccc2nc(NC(=O)OC)[nH]c2c1	inactive
COc1cc([C@@H]2c3cc4c(cc3[C@@H](O[C@@H]3O[C@@H]5CO[C@@H](C)O[C@H]5[C@H](O)[C@H]3O)[C@H]3COC(=O)[C@H]23)OCO4)cc(OC)c1O	inactive
CCCCCC(=O)CC	inactive
Clc1ccc(C(c2ccccc2Cl)C(Cl)Cl)cc1 (stereo unspecified)	inactive
Cc1[nH]c(=O)c(C#N)cc1-c1ccncc1	inactive
CC(C)=CCCC(C)CC(=O)O (stereo unspecified)	inactive

Compound	outcome
CCOC(=O)[C@@H](C)Oc1ccc(Oc2nc3ccc(Cl)cc3o2)cc1	inactive
CCCC(=O)OC(C)(C)Cc1ccccc1	inactive
Cc1cccc(Nc2ccccc2)c1	inactive
COC(=O)c1ccc([N+](=O)[O-])cc1	inactive
N#Cc1ccc(CC(=O)c2cccc(C(F)(F)F)c2)cc1	inactive
CCO/C=C1\N=C(c2ccccc2)OC1=O	inactive
O=C1CCCC=CCCCCCCCCCC1	inactive
Nc1c(Cl)cc(Cl)cc1[N+](=O)[O-]	inactive
CC/C=C\CC/C=C/CO	inactive
CCCCCCCCSCCO	inactive
CC(Oc1cc(Cl)ccc1Cl)C(=O)O (stereo unspecified)	inactive
COCCOC(=O)c1ccccc1C(=O)OCCOC	inactive
NCC1CCCC(CN)C1 (stereo unspecified)	inactive
CCCCC(CC)COC(=O)c1ccc(O)cc1 (stereo unspecified)	inactive
CCCCCCCCCCCCN1CCCCCC1=O	inactive
CC(=O)CC(=O)Nc1ccccc1	inactive
Cc1c(OCC(F)(F)F)ccnc1CS(=O)c1nc2ccccc2[nH]1 (stereo unspecified)	inactive

Read-out: Intercellular Adhesion Molecule 1 (ICAM1), ICAM1 (gene 3383)
Assay: BSK_3C_ICAM1: BioMAP Diversity Plus: 3C Assay for Intercellular Adhesion Molecule 1 (ICAM1) Biomarker Activity (AID 2283003; active = hit-call score of the fitted dose curve at least 0.9, where 1 is the maximum; inactive = score below 0.9)
Details: primary human endothelial cells (HUVEC); actives raise or lower the signal
Method in brief: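 Human vascular endothelial primary cells, 3C conditions, 24 h treatment. ICAM-1 by ELISA.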

Compound	outcome	AC50
Cc1cc(CCC(=O)OCCOCCOCCOC(=O)CCc2cc(C)c(O)c(C(C)(C)C)c2)cc(C(C)(C)C)c1O	inactive	
Oc1c(Cl)cc(Cl)c(Cl)c1Cc1c(O)c(Cl)cc(Cl)c1Cl		27.1 µM (active)
CC(CN=Cc1ccccc1O)N=Cc1ccccc1O (stereo unspecified)	inactive	
O=C1c2ccccc2C(=O)c2c(O)ccc(O)c21	inactive	

Target: human Retinoic Acid Receptor beta (RARb), RARB (gene 5915) (UniProt P10826)
Sequence (P10826 whole entry, looked up): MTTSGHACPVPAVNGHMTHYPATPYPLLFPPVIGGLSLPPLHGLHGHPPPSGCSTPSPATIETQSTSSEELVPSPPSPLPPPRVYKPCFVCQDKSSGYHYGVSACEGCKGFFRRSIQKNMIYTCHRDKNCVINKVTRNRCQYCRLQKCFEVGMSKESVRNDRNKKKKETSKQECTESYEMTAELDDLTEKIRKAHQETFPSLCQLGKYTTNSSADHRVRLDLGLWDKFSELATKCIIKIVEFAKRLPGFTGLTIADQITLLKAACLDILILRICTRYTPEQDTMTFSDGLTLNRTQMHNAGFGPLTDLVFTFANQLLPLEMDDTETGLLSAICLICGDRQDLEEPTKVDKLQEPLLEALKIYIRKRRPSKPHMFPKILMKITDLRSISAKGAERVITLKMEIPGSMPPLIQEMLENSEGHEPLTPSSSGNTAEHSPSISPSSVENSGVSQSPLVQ
Assay: ATG_RARb_TRANS: Attagene TRANS-FACTORIAL HepG2 Assay for human Retinoic Acid Receptor beta (AID 2283004)
Details: not given
Method in brief: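 Fluorescent capillary-electrophoresis detection of GAL4-UAS reporter mRNA defines the endpoint, with induction over DMSO-treated wells scored as activity. Transiently transfected human hepatoma HepG2 cells expressing exogenous NR–Gal4 proteins are exposed to test chemicals for 24 h.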

Compound	outcome
Cc1cc(CCC(=O)OCCOCCOCCOC(=O)CCc2cc(C)c(O)c(C(C)(C)C)c2)cc(C(C)(C)C)c1O	inactive
Oc1c(Cl)cc(Cl)c(Cl)c1Cc1c(O)c(Cl)cc(Cl)c1Cl	inactive
CC(CN=Cc1ccccc1O)N=Cc1ccccc1O (stereo unspecified)	inactive
O=C1c2ccccc2C(=O)c2c(O)ccc(O)c21	inactive

Target: Retinoic acid receptor alpha (Homo sapiens) (UniProt P10276)
Sequence (P10276 whole entry, looked up): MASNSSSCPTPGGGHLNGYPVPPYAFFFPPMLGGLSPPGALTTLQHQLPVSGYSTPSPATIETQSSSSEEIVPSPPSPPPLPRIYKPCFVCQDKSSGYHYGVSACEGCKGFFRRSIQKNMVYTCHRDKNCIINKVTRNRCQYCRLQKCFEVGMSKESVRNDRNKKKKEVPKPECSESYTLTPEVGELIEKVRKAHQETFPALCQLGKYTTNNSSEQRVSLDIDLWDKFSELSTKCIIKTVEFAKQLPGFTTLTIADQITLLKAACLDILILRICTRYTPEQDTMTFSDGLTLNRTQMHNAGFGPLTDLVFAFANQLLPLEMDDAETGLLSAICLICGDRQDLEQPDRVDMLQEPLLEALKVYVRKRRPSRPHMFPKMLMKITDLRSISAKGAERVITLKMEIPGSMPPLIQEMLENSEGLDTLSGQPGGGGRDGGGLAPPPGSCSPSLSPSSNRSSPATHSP
Assay: ATG_RARa_TRANS: Attagene TRANS-FACTORIAL HepG2 Assay for human Retinoic Acid Receptor alpha (RARa) (AID 2283005)
Details: not given
Method in brief: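 Reporter transcripts, measured by RT-PCR with fluorescent labeling and capillary electrophoresis after 24 h dosing, reflect activity of an exogenous human RARa–GAL4 fusion in transiently transfected HepG2. Fitted for increase relative to DMSO.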

Compound	outcome
C[Si](C)(C)O[Si](C)(C)C	inactive
Cc1cc(CCC(=O)OCCOCCOCCOC(=O)CCc2cc(C)c(O)c(C(C)(C)C)c2)cc(C(C)(C)C)c1O	inactive
Oc1c(Cl)cc(Cl)c(Cl)c1Cc1c(O)c(Cl)cc(Cl)c1Cl	inactive
O=C1c2ccccc2C(=O)c2c(O)ccc(O)c21	inactive
CCCCC(CC)COC(=O)c1ccc(O)cc1 (stereo unspecified)	inactive

Read-out: not listed separately
Assay: BSK_3C_Proliferation: Cell Proliferation Assessment in the BioMAP Diversity Plus: 3C Assay (AID 2283006; active = hit-call score of the fitted dose curve at least 0.9, where 1 is the maximum; inactive = score below 0.9;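 as to AC50: potency may reflect either rise or fall in cell number versus DMSO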)
Details: primary human endothelial cells (HUVEC)
Method in brief: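 Proliferation of human vascular endothelial primary cells after 48 h dosing, quantified as SRB-stained protein at 560 nm relative to DMSO.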

Compound	outcome	AC50
Cc1cc(CCC(=O)OCCOCCOCCOC(=O)CCc2cc(C)c(O)c(C(C)(C)C)c2)cc(C(C)(C)C)c1O	inactive	
Oc1c(Cl)cc(Cl)c(Cl)c1Cc1c(O)c(Cl)cc(Cl)c1Cl		2.22 µM (active)
CC(CN=Cc1ccccc1O)N=Cc1ccccc1O (stereo unspecified)	inactive	3.97 µM (active)
O=C1c2ccccc2C(=O)c2c(O)ccc(O)c21		2.95 µM (active)

Target: Peroxisome proliferator-activated receptor gamma (Homo sapiens) (UniProt P37231)
Sequence (P37231 whole entry, looked up): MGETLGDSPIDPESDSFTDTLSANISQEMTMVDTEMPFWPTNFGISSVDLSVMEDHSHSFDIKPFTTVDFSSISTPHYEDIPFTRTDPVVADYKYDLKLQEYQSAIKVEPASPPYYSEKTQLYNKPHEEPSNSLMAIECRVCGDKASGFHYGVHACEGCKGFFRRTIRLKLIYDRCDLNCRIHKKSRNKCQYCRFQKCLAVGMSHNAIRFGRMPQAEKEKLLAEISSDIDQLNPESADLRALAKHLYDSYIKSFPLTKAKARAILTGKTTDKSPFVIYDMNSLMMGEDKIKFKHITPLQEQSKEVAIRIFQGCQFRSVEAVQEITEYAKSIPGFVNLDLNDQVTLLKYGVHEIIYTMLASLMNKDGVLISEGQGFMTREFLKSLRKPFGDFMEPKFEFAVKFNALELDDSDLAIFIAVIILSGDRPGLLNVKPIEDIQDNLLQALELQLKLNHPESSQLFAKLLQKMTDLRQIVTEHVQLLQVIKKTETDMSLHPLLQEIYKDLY
Assay: ATG_PPARg_TRANS: Attagene TRANS-FACTORIAL HepG2 Assay for human Peroxisome Proliferator-activated Receptor-gamma (PPARg) (AID 2283007)
Details: not given
Method in brief: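 Human hepatoma HepG2, transient MRTU transfection, 24 h treatment. mRNA reporter signal by RT-PCR plus capillary electrophoresis, fluorescence detection; fitted for increase over DMSO negative control.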

Compound	AC50	outcome
CCCCCCC(=O)c1ccccc1	42.8 µM (active)	
Cc1cc(C)nc(NS(=O)(=O)c2ccc(N)cc2)n1		inactive
CCOC(=O)COC(=O)c1cc(Oc2ccc(C(F)(F)F)cc2Cl)ccc1[N+](=O)[O-]	11.1 µM (active)	
O=C1OC(=O)c2c(Br)c(Br)c(Br)c(Br)c21		inactive
Cc1cc(CCC(=O)OCCOCCOCCOC(=O)CCc2cc(C)c(O)c(C(C)(C)C)c2)cc(C(C)(C)C)c1O	24.2 µM (active)	
O=c1c(O)c(-c2ccc(O)cc2)oc2cc(O)cc(O)c12	9.39 µM (active)	
Nc1ccc(NCCO)c([N+](=O)[O-])c1		inactive
COc1cc([C@@H]2c3cc4c(cc3[C@@H](O[C@@H]3O[C@@H]5CO[C@@H](C)O[C@H]5[C@H](O)[C@H]3O)[C@H]3COC(=O)[C@H]23)OCO4)cc(OC)c1O		inactive
CCCCCC(=O)CC		inactive
Clc1ccc(C(c2ccccc2Cl)C(Cl)Cl)cc1 (stereo unspecified)		inactive
Cc1[nH]c(=O)c(C#N)cc1-c1ccncc1		inactive
CC(C)=CCCC(C)CC(=O)O (stereo unspecified)		inactive
CCOC(=O)[C@@H](C)Oc1ccc(Oc2nc3ccc(Cl)cc3o2)cc1	39.2 µM (active)	
CCCC(=O)OC(C)(C)Cc1ccccc1		inactive
Cc1cccc(Nc2ccccc2)c1	85.4 µM (active)	
COC(=O)c1ccc([N+](=O)[O-])cc1		inactive
N#Cc1ccc(CC(=O)c2cccc(C(F)(F)F)c2)cc1	31.4 µM (active)	
CC(CN=Cc1ccccc1O)N=Cc1ccccc1O (stereo unspecified)	72.2 µM (active)	
CCO/C=C1\N=C(c2ccccc2)OC1=O		inactive
O=C1CCCC=CCCCCCCCCCC1	66.8 µM (active)	
CC/C=C\CC/C=C/CO	52.9 µM (active)	
CCCCCCCCSCCO	33.8 µM (active)	
CC(Oc1cc(Cl)ccc1Cl)C(=O)O (stereo unspecified)		inactive
COCCOC(=O)c1ccccc1C(=O)OCCOC		inactive
O=C1c2ccccc2C(=O)c2c(O)ccc(O)c21	8.37 µM (active)	
NCC1CCCC(CN)C1 (stereo unspecified)		inactive
CCCCCCCCCCCCN1CCCCCC1=O		inactive
CC(=O)CC(=O)Nc1ccccc1		inactive
Cc1c(OCC(F)(F)F)ccnc1CS(=O)c1nc2ccccc2[nH]1 (stereo unspecified)	23.7 µM (active)	
